Among the test systems are SK-MEL-2 melanoma; SN12C renal; UO-31 renal; ACHN renal; CAKI-1 renal; A498 renal; CCRF-CEM leukemia; MOLT-4 leukemia; TK-10 renal.
Holding throughout (test): NCI-60 one-dose screen, 48 h (100 = growth as untreated, 0 = no growth, -100 = all killed)
Conditions in all cases: 10 µM

Each structure is given as a SMILES string. The panel holds about 83,000 compounds, 20% with a hit somewhere; the sample as a whole holds those more often.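 Note: values are percent growth. 100 is the growth of untreated cells, values between 100 and 0 indicate rising inhibition; between -100 and 0 indicates cell death.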 A number with no mark means an inactive call. Active and inactive are the calls of the source. How the source made its calls: active means growth percent below 10; inactive means the rest.

As for `NS(=O)(=O)c1ccc(N2N=C(c3ccc(-c4ccccc4)cc3)CC2c2ccc(Cl)cc2)cc1` (centres undefined), the growth in the experiment with SK-MEL-2 melanoma was 95.5%; in the experiment on SN12C renal, 67.4%; in the experiment with UO-31 renal it was 72.1%; in the experiment on ACHN renal, 80.4%; in the experiment on CAKI-1 renal, 78.7%; with A498 renal, 87.4%. The values for the growth in the experiment on CCRF-CEM leukemia and with MOLT-4 leukemia were 74.4% and 70.6%, respectively.

As for `O=C(Nc1ccc(OCc2nnc(-c3ccccc3)o2)c(F)c1)Nc1ccc(Cl)c(Cl)c1`, the growth in the experiment on SK-MEL-2 melanoma is 72.9%; with SN12C renal it was 64%; in the experiment on UO-31 renal, 68.5%; in the experiment with ACHN renal it was 39%; with CAKI-1 renal it was 68.4%; in the experiment with A498 renal, 12.4%. For the same compound, the results for the growth in the experiment on CCRF-CEM leukemia and in the experiment on MOLT-4 leukemia were 37.6% and 43.8%, respectively.

For `O=C(COc1ccc(-c2nc3ccccc3[nH]2)cc1)N=Nc1c(O)[nH]c2ccccc12`, the growth was 113% in the experiment on SK-MEL-2 melanoma; 93.4% with UO-31 renal; 128% with TK-10 renal; 98.7% in the experiment with ACHN renal; 99.2% in the experiment with CAKI-1 renal; 86.4% in the experiment on A498 renal. The growth in the experiment with CCRF-CEM leukemia was 4.95% (active); with MOLT-4 leukemia it was 91.8%.

`CC(=O)Nc1nc(C)c(C(=O)N/N=C/c2cccn2C)s1`: the growth with SK-MEL-2 melanoma was 43.6%; in the experiment with SN12C renal, 94.5%; in the experiment with UO-31 renal, 93.7%; in the experiment on ACHN renal, 107%; in the experiment with CAKI-1 renal, 111%; with A498 renal it was 89.6%. Besides, the growth was 98.8% with CCRF-CEM leukemia and 100% in the experiment on MOLT-4 leukemia.

In the case of `CCCCCCN=C(N)CCCCCCCCCCC(N)=NCCCCCC`, the growth in the experiment with SK-MEL-2 melanoma is 38.3%; in the experiment on UO-31 renal, 78.6%; in the experiment on TK-10 renal, 55.6%; with ACHN renal it was 48.5%; in the experiment with CAKI-1 renal, 55.9%; in the experiment with A498 renal, 37%. In addition, the growth in the experiment on CCRF-CEM leukemia is 29.5%.

In the case of `Cc1ccc([P+](Cc2ccc([N+](=O)[O-])cc2)(c2ccc(C)cc2)c2ccc(C)cc2)cc1`, the growth is -21.6% (active) with SK-MEL-2 melanoma; 70.5% with UO-31 renal; 49.1% in the experiment on TK-10 renal; 97.5% in the experiment on ACHN renal; 94.7% in the experiment with CAKI-1 renal; 65.6% with A498 renal. The growth in the experiment on CCRF-CEM leukemia is 24.5%.

With `COc1nc2c(c(=O)[nH]1)C(c1ccc(Oc3ccnc4cc(Cl)ccc34)c(OC)c1)C=C(c1cc(OC)c(OC)c(OC)c1)N2` (centres undefined), the growth with SK-MEL-2 melanoma is 82.6%; with SN12C renal it was 90.7%; with UO-31 renal it was 74.5%; with ACHN renal, 102%; with CAKI-1 renal, 94.1%; in the experiment on A498 renal, 81.9%. For the same compound, the growth in the experiment on CCRF-CEM leukemia is 87.4%; with MOLT-4 leukemia, 78%.

In the case of `CCOC(=O)c1c(C)n(-c2ccc(Cl)cc2)c2ccc(OC(=O)/C=C/c3ccccc3)cc12`, the growth in the experiment on SK-MEL-2 melanoma is 64.2%; with SN12C renal, 86.6%; with UO-31 renal it was 83.1%; with ACHN renal, 98.7%; in the experiment with CAKI-1 renal, 103%; in the experiment on A498 renal, 68.7%. In addition, the growth with CCRF-CEM leukemia was 75.1%; with MOLT-4 leukemia it was 69.8%.

As for `CCCc1c(C)nc2scc(-c3ccc(Cl)cc3)n2c1=O`, the growth is 95.1% with SK-MEL-2 melanoma; 96.3% in the experiment on SN12C renal; 73% in the experiment with UO-31 renal; 95.3% in the experiment with ACHN renal; 96.6% in the experiment on CAKI-1 renal; 98.2% with A498 renal. The growth with CCRF-CEM leukemia was 95%; in the experiment on MOLT-4 leukemia it was 87.1%.

In the case of `CCN1CCN(c2ccc(Nc3ncnc4c3nnn4CCc3cc(OC)cc(OC)c3)cc2)CC1`, the growth in the experiment on SK-MEL-2 melanoma is 110%; in the experiment on SN12C renal it was 93.7%; in the experiment with UO-31 renal, 81.3%; in the experiment on ACHN renal, 106%; in the experiment with CAKI-1 renal it was 102%; in the experiment with A498 renal, 65.6%. The results for the growth in the experiment with CCRF-CEM leukemia and with MOLT-4 leukemia were 86.4% and 88.9%, respectively.

Turning to `O=NN(CCCl)C(=O)Nc1ccc(NC(=O)N(CCCl)N=O)cc1`, the growth is 129% in the experiment with SK-MEL-2 melanoma; 90.7% with SN12C renal; 96.6% with UO-31 renal; 96.4% in the experiment on ACHN renal; 100% in the experiment with CAKI-1 renal; 67.1% in the experiment on A498 renal. For the same compound, the growth was 102% in the experiment on CCRF-CEM leukemia and 97.2% in the experiment on MOLT-4 leukemia.

Regarding `COc1ccc(/C=C2\CCC3C(CCCC34OCCO4)C2=O)cc1` (centres undefined), the growth in the experiment on SK-MEL-2 melanoma was 88.4%; in the experiment with SN12C renal it was 96.8%; in the experiment on UO-31 renal, 80.5%; with ACHN renal it was 93.6%; in the experiment with CAKI-1 renal, 80.2%; in the experiment with A498 renal, 106%. Also, the growth with CCRF-CEM leukemia is 79.1%; with MOLT-4 leukemia, 78.2%.

For the compound `CCc1nn2c(-c3ccccc3)c(-c3cc(OC)c(OC)c(OC)c3)nc2s1`, the growth in the experiment on SK-MEL-2 melanoma was 37.9%; in the experiment on UO-31 renal it was 57.6%; with TK-10 renal, 82.2%; in the experiment on ACHN renal, 85.8%; in the experiment on CAKI-1 renal it was 69.4%; in the experiment on A498 renal it was 62.5%. The values for the growth with CCRF-CEM leukemia and in the experiment on MOLT-4 leukemia were 70.9% and 72.4%, respectively.

Turning to `CCOC(=O)/C(C#N)=C(/C)C1CC1`, the growth in the experiment on SK-MEL-2 melanoma was 111%; with SN12C renal it was 107%; with UO-31 renal, 88.3%; with ACHN renal, 105%; in the experiment with CAKI-1 renal, 104%; with A498 renal it was 94.1%. The growth with CCRF-CEM leukemia is 103%.

As for `COc1cc(Cl)cc(-c2nn(-c3cccc(NC(=O)Nc4cccc(C(F)(F)F)c4)c3)cc2-c2ccncc2)c1`, the growth in the experiment on SK-MEL-2 melanoma is -36.7% (active); with UO-31 renal it was -4.59% (active); with TK-10 renal, 23.4%; in the experiment with ACHN renal, 5.44% (active); with CAKI-1 renal, 16.1%; in the experiment on A498 renal, -6.74% (active). Moreover, the growth was 3.34% (active) in the experiment on CCRF-CEM leukemia and -9.16% (active) with MOLT-4 leukemia.

In the case of `COc1ccc(S(=O)(=O)Nc2cc(/C=C\c3cc(OC)c(OC)c(OC)c3)ccc2OC)cc1`, the growth with SK-MEL-2 melanoma was 5.84% (active); in the experiment on UO-31 renal it was 24.6%; in the experiment with TK-10 renal, 39.6%; with ACHN renal it was 18.7%; in the experiment with CAKI-1 renal, 26%; in the experiment on A498 renal, -19.2% (active). Also, the growth in the experiment with CCRF-CEM leukemia was 15.4%.

The values above are taken from PubChem BioAssay (NCI).
